Experimental data from the supplement of paper PMC11732987, “Enantioselective OTUD7B fragment discovery through chemoproteomics screening and high-throughput optimisation” (Communications Chemistry, 2025).

Tests used:
Test in all cases: log2 ratio of Biotin-Ahx-Ub-VS probe labelling (fragment/DMSO); higher = less target engagement (more negative = stronger competition), active = hit call of the paper (q ≤ 0.05, log2 ratio ≤ -1)
Conditions in all cases: compound concentration: 200 uM; treatment time: 3 h
ALG13 = biological target: T1, ALG13 (UniProt Q9NP73)
T1 sequence (whole entry): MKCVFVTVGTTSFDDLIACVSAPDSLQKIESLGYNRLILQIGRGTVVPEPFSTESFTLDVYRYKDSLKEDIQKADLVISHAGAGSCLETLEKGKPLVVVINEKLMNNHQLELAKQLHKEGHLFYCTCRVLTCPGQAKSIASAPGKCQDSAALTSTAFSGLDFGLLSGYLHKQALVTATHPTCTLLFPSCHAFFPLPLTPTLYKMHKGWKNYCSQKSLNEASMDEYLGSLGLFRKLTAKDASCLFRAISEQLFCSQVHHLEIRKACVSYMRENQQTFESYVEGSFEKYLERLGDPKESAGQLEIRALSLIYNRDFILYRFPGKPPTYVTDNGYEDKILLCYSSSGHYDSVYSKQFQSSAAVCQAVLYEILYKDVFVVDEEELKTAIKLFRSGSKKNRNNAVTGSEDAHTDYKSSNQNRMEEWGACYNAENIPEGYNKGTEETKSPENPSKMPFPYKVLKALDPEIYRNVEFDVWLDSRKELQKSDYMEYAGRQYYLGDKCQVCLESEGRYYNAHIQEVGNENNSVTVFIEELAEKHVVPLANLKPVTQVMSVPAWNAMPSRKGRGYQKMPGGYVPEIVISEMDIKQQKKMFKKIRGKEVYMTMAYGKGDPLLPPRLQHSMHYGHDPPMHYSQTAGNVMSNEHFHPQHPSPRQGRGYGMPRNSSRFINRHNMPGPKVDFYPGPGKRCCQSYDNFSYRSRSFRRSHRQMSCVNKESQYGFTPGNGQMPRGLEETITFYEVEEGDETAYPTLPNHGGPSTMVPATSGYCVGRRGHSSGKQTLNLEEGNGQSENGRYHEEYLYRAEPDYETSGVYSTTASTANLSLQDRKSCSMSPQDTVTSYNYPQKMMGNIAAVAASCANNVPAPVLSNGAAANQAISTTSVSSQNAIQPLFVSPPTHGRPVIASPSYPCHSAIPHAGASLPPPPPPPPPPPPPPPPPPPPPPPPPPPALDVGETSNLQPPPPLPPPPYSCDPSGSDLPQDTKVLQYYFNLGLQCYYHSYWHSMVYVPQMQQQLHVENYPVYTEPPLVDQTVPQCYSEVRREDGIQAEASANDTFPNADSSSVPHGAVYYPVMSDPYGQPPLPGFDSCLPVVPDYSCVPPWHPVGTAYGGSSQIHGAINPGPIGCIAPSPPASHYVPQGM
In short: (§1)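 HEK293T lysate (495 µg per sample, in Tris/CHAPS/IGEPAL buffer with protease inhibitors) was treated in triplicate with fragment at 200 µM or with DMSO for 3 h. It was then treated with Biotin-Ahx-Ub-VS (0.5 µM final) for 1 h. Labelled DUBs were NeutrAvidin-enriched, digested with LysC and trypsin, and run by diaPASEF LC-MS/MS. Spectronaut label-free quantities were global-median-normalised. Values are average log2 ratios fragment/DMSO by unpaired t-test, using proteins with ≥2 unique peptides.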

ATXN3 = ATXN3 (UniProt P54252)
In short: as §1

BAP1 = biological target: T2, BAP1 (UniProt Q92560)
T2 sequence (whole entry): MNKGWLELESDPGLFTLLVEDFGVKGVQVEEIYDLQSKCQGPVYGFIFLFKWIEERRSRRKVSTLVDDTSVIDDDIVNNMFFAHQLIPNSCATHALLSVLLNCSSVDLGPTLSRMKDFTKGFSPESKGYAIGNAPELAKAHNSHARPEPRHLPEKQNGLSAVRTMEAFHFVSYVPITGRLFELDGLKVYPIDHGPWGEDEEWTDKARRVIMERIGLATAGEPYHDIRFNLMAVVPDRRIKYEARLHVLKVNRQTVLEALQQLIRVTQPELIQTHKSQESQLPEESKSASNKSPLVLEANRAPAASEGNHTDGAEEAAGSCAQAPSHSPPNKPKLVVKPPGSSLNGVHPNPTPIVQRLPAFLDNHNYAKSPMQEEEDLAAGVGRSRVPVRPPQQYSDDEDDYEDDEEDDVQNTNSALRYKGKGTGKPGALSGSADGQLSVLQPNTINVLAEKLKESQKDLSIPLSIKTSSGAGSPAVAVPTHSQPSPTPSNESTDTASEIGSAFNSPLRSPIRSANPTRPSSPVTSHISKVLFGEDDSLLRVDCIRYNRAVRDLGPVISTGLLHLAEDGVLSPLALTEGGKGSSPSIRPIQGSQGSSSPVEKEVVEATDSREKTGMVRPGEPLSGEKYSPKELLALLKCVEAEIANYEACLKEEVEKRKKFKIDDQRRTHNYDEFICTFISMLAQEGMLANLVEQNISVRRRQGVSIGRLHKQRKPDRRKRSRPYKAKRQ
In short: as §1

EIF3F = EIF3F (UniProt O00303)
In short: as §1

EIF3H = EIF3H (UniProt O15372)
In short: as §1

FAM105A = biological target: T3, FAM105A (UniProt Q9NUU6)
T3 sequence (whole entry): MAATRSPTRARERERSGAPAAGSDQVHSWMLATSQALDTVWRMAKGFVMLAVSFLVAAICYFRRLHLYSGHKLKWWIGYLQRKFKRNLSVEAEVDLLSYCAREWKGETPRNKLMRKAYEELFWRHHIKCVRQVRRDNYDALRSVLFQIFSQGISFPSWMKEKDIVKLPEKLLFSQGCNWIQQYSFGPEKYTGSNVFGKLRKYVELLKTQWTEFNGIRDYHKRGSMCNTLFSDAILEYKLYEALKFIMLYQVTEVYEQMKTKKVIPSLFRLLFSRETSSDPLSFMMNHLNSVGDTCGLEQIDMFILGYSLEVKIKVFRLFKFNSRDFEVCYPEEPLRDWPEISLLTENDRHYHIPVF
In short: as §1

OTUB1 = OTUB1 (UniProt Q96FW1)
In short: as §1

OTUD4 = biological target: T4, OTUD4 (UniProt Q01804)
T4 sequence (whole entry): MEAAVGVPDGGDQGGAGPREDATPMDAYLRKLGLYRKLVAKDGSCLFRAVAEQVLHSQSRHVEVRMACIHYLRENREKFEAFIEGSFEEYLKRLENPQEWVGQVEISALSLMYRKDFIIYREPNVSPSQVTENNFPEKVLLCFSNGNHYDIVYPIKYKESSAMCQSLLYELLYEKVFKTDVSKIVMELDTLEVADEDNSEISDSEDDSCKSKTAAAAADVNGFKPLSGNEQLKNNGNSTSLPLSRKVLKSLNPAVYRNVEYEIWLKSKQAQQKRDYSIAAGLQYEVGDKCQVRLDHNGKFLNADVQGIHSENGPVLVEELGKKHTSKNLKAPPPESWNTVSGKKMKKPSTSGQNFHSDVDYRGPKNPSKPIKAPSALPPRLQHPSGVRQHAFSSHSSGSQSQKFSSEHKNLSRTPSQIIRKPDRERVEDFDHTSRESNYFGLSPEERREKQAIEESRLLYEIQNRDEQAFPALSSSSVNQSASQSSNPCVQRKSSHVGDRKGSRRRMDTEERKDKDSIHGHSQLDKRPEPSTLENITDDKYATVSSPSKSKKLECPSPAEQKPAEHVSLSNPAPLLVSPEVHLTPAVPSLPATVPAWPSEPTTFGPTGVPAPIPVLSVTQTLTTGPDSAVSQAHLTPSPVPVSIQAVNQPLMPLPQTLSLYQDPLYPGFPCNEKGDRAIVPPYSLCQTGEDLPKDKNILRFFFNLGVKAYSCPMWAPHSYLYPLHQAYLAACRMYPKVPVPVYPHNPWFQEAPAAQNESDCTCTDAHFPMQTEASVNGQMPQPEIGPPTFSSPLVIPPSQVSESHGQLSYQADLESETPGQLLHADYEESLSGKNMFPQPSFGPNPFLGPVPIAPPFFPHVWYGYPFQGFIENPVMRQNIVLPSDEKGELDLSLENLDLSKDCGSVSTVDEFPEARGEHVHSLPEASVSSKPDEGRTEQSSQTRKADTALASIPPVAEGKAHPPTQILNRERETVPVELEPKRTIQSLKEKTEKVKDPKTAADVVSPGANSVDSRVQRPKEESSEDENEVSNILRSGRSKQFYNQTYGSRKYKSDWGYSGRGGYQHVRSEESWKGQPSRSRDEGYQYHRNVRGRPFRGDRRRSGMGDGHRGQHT
In short: as §1

OTUD5 = biological target: T5, OTUD5 (UniProt Q96G74)
T5 sequence (whole entry): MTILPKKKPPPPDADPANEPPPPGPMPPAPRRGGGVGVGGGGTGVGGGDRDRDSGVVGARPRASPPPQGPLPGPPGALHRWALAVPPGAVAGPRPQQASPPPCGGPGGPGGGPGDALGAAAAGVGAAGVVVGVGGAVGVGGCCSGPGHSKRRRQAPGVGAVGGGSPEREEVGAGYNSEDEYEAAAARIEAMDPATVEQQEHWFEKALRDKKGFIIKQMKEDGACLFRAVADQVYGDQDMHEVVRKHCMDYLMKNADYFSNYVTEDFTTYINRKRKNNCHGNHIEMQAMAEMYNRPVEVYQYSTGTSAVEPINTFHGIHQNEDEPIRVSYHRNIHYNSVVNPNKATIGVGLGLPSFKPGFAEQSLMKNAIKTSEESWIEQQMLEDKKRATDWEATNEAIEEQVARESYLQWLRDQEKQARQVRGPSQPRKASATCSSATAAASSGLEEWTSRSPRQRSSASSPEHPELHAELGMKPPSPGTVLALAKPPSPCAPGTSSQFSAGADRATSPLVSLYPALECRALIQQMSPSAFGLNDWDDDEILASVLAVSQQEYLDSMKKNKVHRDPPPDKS
In short: as §1

Measured: log2 ratio of Biotin-Ahx-Ub-VS probe labelling

ATXN3, sequence (P54252 whole entry): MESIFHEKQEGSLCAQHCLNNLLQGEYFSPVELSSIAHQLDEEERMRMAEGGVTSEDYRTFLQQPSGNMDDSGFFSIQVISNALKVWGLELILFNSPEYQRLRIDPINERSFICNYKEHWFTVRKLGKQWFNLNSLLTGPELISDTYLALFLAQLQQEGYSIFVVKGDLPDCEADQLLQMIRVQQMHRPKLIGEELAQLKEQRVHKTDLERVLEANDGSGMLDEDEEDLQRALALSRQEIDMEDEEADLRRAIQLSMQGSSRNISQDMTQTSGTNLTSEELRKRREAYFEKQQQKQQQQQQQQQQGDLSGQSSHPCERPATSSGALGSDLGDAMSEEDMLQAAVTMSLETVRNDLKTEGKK
OTUB1, sequence (Q96FW1 whole entry): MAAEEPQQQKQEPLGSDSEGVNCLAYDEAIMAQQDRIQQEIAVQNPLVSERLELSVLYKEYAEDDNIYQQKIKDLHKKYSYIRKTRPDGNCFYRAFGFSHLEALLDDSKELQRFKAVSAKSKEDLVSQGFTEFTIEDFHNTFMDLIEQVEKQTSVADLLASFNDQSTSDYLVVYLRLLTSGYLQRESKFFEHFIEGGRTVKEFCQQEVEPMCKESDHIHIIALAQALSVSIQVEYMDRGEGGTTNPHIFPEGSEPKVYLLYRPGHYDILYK
EIF3F, sequence (O00303 whole entry): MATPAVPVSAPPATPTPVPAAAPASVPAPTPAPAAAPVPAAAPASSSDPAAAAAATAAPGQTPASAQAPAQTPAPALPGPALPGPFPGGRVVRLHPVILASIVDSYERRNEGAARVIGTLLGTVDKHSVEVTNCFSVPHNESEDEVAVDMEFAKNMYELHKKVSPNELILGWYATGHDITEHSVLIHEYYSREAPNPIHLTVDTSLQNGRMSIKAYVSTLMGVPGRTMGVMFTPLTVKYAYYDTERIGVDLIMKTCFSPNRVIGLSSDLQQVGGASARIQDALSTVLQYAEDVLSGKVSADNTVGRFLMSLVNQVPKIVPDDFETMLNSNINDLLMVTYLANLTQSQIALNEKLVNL
EIF3H, sequence (O15372 whole entry): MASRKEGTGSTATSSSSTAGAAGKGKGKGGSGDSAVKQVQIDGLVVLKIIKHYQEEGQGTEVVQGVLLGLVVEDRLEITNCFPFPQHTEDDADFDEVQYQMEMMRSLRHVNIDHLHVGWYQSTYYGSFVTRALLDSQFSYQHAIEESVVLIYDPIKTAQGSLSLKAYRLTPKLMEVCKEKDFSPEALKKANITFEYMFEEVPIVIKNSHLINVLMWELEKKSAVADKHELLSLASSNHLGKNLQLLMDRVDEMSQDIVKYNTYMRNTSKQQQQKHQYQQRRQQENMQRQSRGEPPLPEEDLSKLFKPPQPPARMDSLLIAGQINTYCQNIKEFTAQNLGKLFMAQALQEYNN

CC1CCc2onc(CNC(=O)CCl)c2C1 (centres undefined)
inactive: ALG13 0.206 | ATXN3 0.065 | EIF3F -0.165 | EIF3H -0.00651 | FAM105A 0.123 | OTUB1 0.048 | OTUD4 -0.0637 | OTUD5 0.0465
active: BAP1 -1.22
